Some test systems named below: HCT-15 colon; HT29 colon; SNB-75 CNS; SNB-19 CNS; U251 CNS; PC-3 prostate; SK-MEL-5 melanoma; UACC-62 melanoma; LOX IMVI melanoma; SK-MEL-28 melanoma.
What all share (experiment): NCI-60 one-dose screen, 48 h (100 = growth as untreated, 0 = no growth, -100 = all killed)
Common to all, as to conditions: 10 µM unless noted

This is part of a sample that, as a whole, favours compounds with a hit. Of some 83,000 tested, about 20% had one in any assay.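 Activity criterion: percent growth below 10, measured after cells in 96-well plates were exposed to a single compound concentration for 48 hours.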 A number with no mark means an inactive call. Activity calls are given as the source filed them.

Turning to `CCCCCCCCCCCCNC(c1ccccc1)C(O)c1ccccc1` (configuration not stated), the growth with HCT-15 colon is 66.6%; in the assay with HT29 colon, 52%; in the assay with SNB-75 CNS, 106%; in the assay on SNB-19 CNS, 87.4%; with U251 CNS, 32%; in the assay on PC-3 prostate, 79.2%. In addition, the growth is 96.7% in the assay with SK-MEL-5 melanoma, 96.7% in the assay with UACC-62 melanoma, 49.8% in the assay with LOX IMVI melanoma and 97.4% in the assay on SK-MEL-28 melanoma.

As to `COc1cc2c(cc1OCCCCCn1c(-c3ccco3)nc3ccccc31)N=C[C@@H]1CCCN1C2=O`, the growth in the assay with HCT-15 colon is 7.84% (active); in the assay with HT29 colon it was 1.38% (active); in the assay on SNB-75 CNS, -64.2% (active); with SNB-19 CNS, 23.3%; in the assay on U251 CNS it was 8.03% (active); with PC-3 prostate it was 17.5%. The growth was -17% (active) in the assay on SK-MEL-5 melanoma, -86.9% (active) in the assay with UACC-62 melanoma, -31.6% (active) in the assay with LOX IMVI melanoma and -58.6% (active) in the assay on SK-MEL-28 melanoma.

Consider `CCCCCCCCCCCCCCCCCC1OC[C@@H](COC(=O)O[C@@H](C(=O)O[C@H]2C[C@@]3(O)[C@@H](OC(=O)c4ccccc4)[C@@H]4[C@]5(OC(C)=O)CO[C@@H]5C[C@H](O)[C@@]4(C)C(=O)[C@H](OC(C)=O)C(=C2C)C3(C)C)[C@@H](NC(=O)c2ccccc2)c2ccccc2)O1` (some centres not stated), for which the growth in the assay on HCT-15 colon is 100%; in the assay with HT29 colon it was 18.2%; in the assay on SNB-75 CNS it was 50.2%; with SNB-19 CNS, 62.1%; in the assay on U251 CNS, 58%; with PC-3 prostate it was 46.6%. Besides, the growth is 75.7% with SK-MEL-5 melanoma, 58.7% in the assay with UACC-62 melanoma and 59% with SK-MEL-28 melanoma.

Consider `CC(=O)O[C@H]1C(=O)[C@@]2(C)[C@H]([C@H](OC(=O)c3ccccc3)[C@]3(O)C[C@H](OC(=O)[C@H](OC(=O)OC[C@H]4COC(C)(C)O4)[C@@H](NC(=O)c4ccccc4)c4ccccc4)C(C)=C1C3(C)C)[C@]1(OC(C)=O)CO[C@@H]1C[C@@H]2O`, for which the growth in the assay on HCT-15 colon was 5.28% (active); in the assay with HT29 colon, 2.46% (active); with SNB-75 CNS it was -20.5% (active); in the assay on SNB-19 CNS, 11.9%; in the assay with U251 CNS, 15.9%; in the assay on PC-3 prostate, 21%. The figures for the growth in the assay on SK-MEL-5 melanoma, in the assay on UACC-62 melanoma and in the assay with SK-MEL-28 melanoma were 18.2%, 21.7% and 49.7%, respectively.

Regarding `Cc1c(NS(=O)(=O)c2ccccc2)ccc([N+](=O)[O-])c1Cl`, the growth with HCT-15 colon was 64.9%; with HT29 colon, 76.4%; in the assay on SNB-75 CNS it was 75.4%; with SNB-19 CNS, 61.7%; in the assay with U251 CNS, 63.5%; in the assay with PC-3 prostate, 56.2%. Moreover, the growth in the assay with SK-MEL-5 melanoma is 25.8%; in the assay with UACC-62 melanoma, 31.2%; in the assay with SK-MEL-28 melanoma, 70.5%.

Consider `O=C1CC2(CC3(Cl)C(Cl)=C(Cl)C2(Cl)C3(Cl)Cl)C(=O)O1` (configuration not stated), for which the growth was 113% in the assay with HCT-15 colon; 113% with HT29 colon; 89.4% in the assay with SNB-75 CNS; 106% in the assay with SNB-19 CNS; 107% in the assay on U251 CNS; 93.6% with PC-3 prostate. Moreover, the growth in the assay on SK-MEL-5 melanoma is 102%; with UACC-62 melanoma, 112%; with SK-MEL-28 melanoma, 112%.

Regarding `CCCCCCCOC(C(=O)OCCN(CC)CC)(c1ccccc1)c1ccccc1`, the growth is 49.9% in the assay with HCT-15 colon; 31.4% in the assay on HT29 colon; 86.1% in the assay on SNB-75 CNS; 94% in the assay on SNB-19 CNS; 77.8% in the assay with U251 CNS; 61.2% in the assay with PC-3 prostate. Besides, the results for the growth in the assay on SK-MEL-5 melanoma, with UACC-62 melanoma and in the assay on SK-MEL-28 melanoma were 78.2%, 103% and 96%, respectively.

`C[C@]12CC[C@H]3[C@@H](C[C@@H]4SC(Nc5ccccc5)=N[C@@]45CC(O)CC[C@]35C)[C@@H]1CCC2O` (some centres not stated): the growth in the assay on HCT-15 colon was -30.2% (active); in the assay on HT29 colon, -38.5% (active); in the assay on SNB-75 CNS, -5.43% (active); with SNB-19 CNS it was 26.5%; with U251 CNS it was -30.1% (active); in the assay on PC-3 prostate, 39.2%. The growth in the assay on SK-MEL-5 melanoma is 34.5%; in the assay with UACC-62 melanoma it was 39.8%; in the assay with LOX IMVI melanoma, -81.5% (active); with SK-MEL-28 melanoma, 27.3%.

Turning to `CC(=O)OC1C(OC/C2=C/C3[C@@H](C(C)C)CC=C(C)[C@@H]3CC(OC(=O)/C=C/c3cn(C)cn3)[C@]3(C)C=C[C@@]2(O)O3)OCC(O)C1O` (some centres not stated), the growth with HCT-15 colon is 36.2%; with HT29 colon it was 8.89% (active); in the assay with SNB-75 CNS, -28.6% (active); in the assay with SNB-19 CNS it was 37%; in the assay on U251 CNS, 18.2%; in the assay with PC-3 prostate it was 26.5%. In addition, the growth in the assay with SK-MEL-5 melanoma was 7.53% (active); in the assay with UACC-62 melanoma, 26.5%; in the assay with SK-MEL-28 melanoma, 45.7%.

Regarding `O=C(Nc1ccc(O)cc1)C(Cl)(Cl)Cl`, the growth is 98.7% with HCT-15 colon; 105% in the assay with HT29 colon; 98.5% in the assay with SNB-75 CNS; 102% with SNB-19 CNS; 95% with U251 CNS; 101% in the assay on PC-3 prostate. For the same molecule, the growth with SK-MEL-5 melanoma is 100%; in the assay with UACC-62 melanoma, 93.8%; with SK-MEL-28 melanoma, 107%.

For the molecule `C=COC(=O)CCN1CC1`, the growth was 109% in the assay with HCT-15 colon; 110% with HT29 colon; 101% with SNB-75 CNS; 96.3% in the assay with SNB-19 CNS; 101% in the assay with U251 CNS; 97.5% in the assay with PC-3 prostate. In addition, the growth was 105% in the assay on SK-MEL-5 melanoma, 97.9% in the assay with UACC-62 melanoma and 113% with SK-MEL-28 melanoma.
